Assay in all cases: NCI-60 one-dose screen, 48 h (100 = growth as untreated, 0 = no growth, -100 = all killed)
What all share (settings): 10 µM unless noted

The subject of assay [1] is RPMI-8226 leukemia.
Assay [2] has as its system OVCAR-8 ovarian.
In assay [3] the test system is OVCAR-5 ovarian.
In assay [4] the test system is OVCAR-4 ovarian.
In assay [5] the test system is SK-OV-3 ovarian.
Assay [6] has as its system IGROV1 ovarian.
The subject of assay [7] is OVCAR-3 ovarian.
For assay [8], the system named is HS 578T breast.
Assay [9] has as its system NCI/ADR-RES ovarian.
Assay [10] relates to T-47D breast.

The panel holds about 83,000 compounds, 20% with a hit somewhere; the sample as a whole holds those more often.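 Assay: single dose, 48 h. Readout: percent growth (0 = no net growth; negative = cell death). Active: <10.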 Unmarked numbers belong to inactive results. Active and inactive are the calls of the source.

`C[C@]12CC[C@@H]3c4ccc(O)cc4CC[C@H]3[C@@H]1C[C@H](O)C2`: the growth is 79.7% in assay [1]; 82.7% in assay [2]; 116% in assay [3]; 87% in [4]; 82.7% in assay [5]; 79.2% in assay [6]. The growth in assay [7] is 73.2%; in assay [8], 57.6%; in [9], 70.9%; in assay [10] it was 96.9%.

For `O=c1[nH]c(-c2cccc(F)c2)cc2cc(F)ccc12`, the growth in [1] was 22.5%; in [2], 30.2%; in [3] it was 48.4%; in [4] it was 63.4%; in [5], 26.1%; in assay [6] it was 40.1%. Further, the growth is -11.9% (active) in [7], 34.7% in assay [8], 6.86% (active) in [9] and 49.8% in [10].

For `CN1C(=O)c2cc(Cl)nc3c(NC(=O)c4cccc(Cl)c4)c(Cl)c(NC(=O)c4cccc(Cl)c4)c1c23`, the growth was 38.4% in assay [1]; 2.78% (active) in assay [2]; 88.7% in assay [3]; -22.7% (active) in assay [4]; 86.4% in [5]; -66.2% (active) in assay [6]. Besides, the growth was -52.7% (active) in assay [7], -12.3% (active) in assay [8], 27.5% in assay [9] and 22.1% in [10].

For `COc1ccc2c(c1)OC13Oc4cc(OC)ccc4C=C1CCCCC3=C2`, the growth in assay [1] is 97.8%; in [2], 92.5%; in [3], 104%; in assay [4] it was 104%; in [5] it was 80.8%; in [6] it was 99.3%. In addition, the growth was 108% in assay [7], 99.4% in [8], 96.9% in assay [9] and 67.6% in assay [10].

For the molecule `COc1ccc(-c2[nH]c3ccccc3c2C=C(C#N)C#N)cc1`, the growth in [1] is -43.8% (active); in assay [2] it was 19.4%; in assay [3] it was 26.7%; in assay [4] it was 33.2%; in assay [5] it was 28.7%; in assay [6] it was 12.3%. In addition, the growth in assay [7] is -6.19% (active); in [8], 16.4%; in assay [9], -12% (active); in assay [10], 51.5%.

In the case of `C#CC[C@@H]1C[C@]2(C)[C@H]3CC[C@@H]4[C@H]5[C@H](C(=C)C)CC[C@]5(C(=O)O)CC[C@@]4(C)[C@]3(C)CC[C@H]2C(C)(C)[C@H]1O`, the growth in [1] was 24.1%; in assay [2], 45.8%; in assay [3] it was 95.7%; in assay [4] it was -18.7% (active); in [5], 74.3%; in [6], 60.2%. The growth in assay [7] is -33.5% (active); in assay [8], 33.4%; in [9], 44%; in assay [10], 51.1%.

`C=C(C)[C@@H]1CC[C@]2(C(=O)N3CCN(C)CC3)CC[C@]3(C)[C@H](CC[C@@H]4[C@@]5(C)C/C(=C/c6ccco6)C(=O)C(C)(C)[C@@H]5CC[C@]43C)[C@@H]12`: the growth in assay [1] is 33.7%; in assay [2], 70.7%; in [3], 83.2%; in assay [4], 71.7%; in assay [5], 71.3%; in assay [6], 90.1%. Further, the growth is 88.1% in [7], 66.4% in assay [8], 69.8% in [9] and 72.7% in [10].

With `COc1ccc(-c2cc(-c3nnc(SCC(=O)Nc4ccc(/C(C)=N\O)cc4)n3-c3ccccc3)c3cc(OC)ccc3n2)cc1`, the growth in assay [1] is 66.7%; in assay [2], 75.8%; in assay [3], 102%; in [4] it was 92.1%; in [5] it was 79.9%; in [6] it was 39.6%. Moreover, the growth in [7] was 77.4%; in assay [8] it was 82.7%; in assay [9], 71.3%; in [10] it was 45.4%.

Take `Cc1ccc2nc3nc4ccc[nH]c4cc3c2c1`: the growth in assay [1] was 49.3%; in assay [2], 99.7%; in [3], 90.9%; in assay [4], 65.8%; in assay [5], 89.2%; in assay [6] it was 68.2%. Besides, the growth was 77.6% in assay [7], 90.2% in [8], 99.9% in [9] and 10.3% in assay [10].

As to `C=CCn1c(SCC(=O)Nc2ccc(C(=O)/C=C/c3ccc(Cl)cc3)cc2)nnc1-c1cc(OC)c(OC)c(OC)c1`, the growth is 28.7% in [1]; 91.6% in assay [2]; 116% in assay [3]; 87.9% in [4]; 109% in [5]; 99.5% in assay [6]. The growth in [7] was 91.9%; in assay [8], 87.8%; in [9] it was 95.5%; in assay [10] it was 78.9%.

Turning to `COc1ccc(/C=C/C(=O)c2ccc(NC(=O)CSc3nnc(-c4ccc(OC)c(OC)c4)n3-c3ccccc3)cc2)cc1`, the growth in assay [1] is -25% (active); in [2] it was 11.4%; in assay [3], 112%; in [4], 91.3%; in [5] it was 85.1%; in assay [6], -36.7% (active). The growth was 59.8% in [7], 86.6% in [8], 57.4% in assay [9] and 36.2% in assay [10].

For the molecule `CSc1nc(-c2ccco2)c2c(N)[nH]nc2n1`, the growth was 109% in assay [1]; 108% in [2]; 109% in [3]; 109% in [4]; 98.6% in assay [5]; 109% in [6]. Moreover, the growth was 116% in [7], 108% in assay [8], 103% in assay [9] and 75.7% in [10].
